From the supplement of paper PMC6555819

Tested on: VDR:RXRa (NR concentration 270 nM, RXRa partner concentration 90 nM)
Assay: PBM binding z-score (relative to random genomic background probes); higher = stronger binding; sequences stand for … in GC…GCGATTGACAGCGTAGAATGAAGG
Experimental: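 Protein-binding microarray (Agilent 4x180K custom design, double-stranded 60-nt probes: 5' GC cap, 34-nt variable region, 24-nt constant primer region; full probe sequence given). Purified or IVT nuclear receptor:RXRα heterodimers (3:1 NR:RXRα, mostly 270:90 nM) or homodimers were incubated for 1 h in PBS with 2% milk and no ligand, then detected with Alexa488 antibodies. Fluorescence from o1-orientation probes (~5 replicates averaged) was converted to z-scores against 500 random hg19 background probes. Variable regions are seed direct-repeat (DR0–DR5) sites, all their single-nucleotide variants and half-site ablations.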

| Sequence | PBM binding z-score |
| --- | --- |
| CGTCCAAGGTCAACGGTCAGTGAAGAGATGACGG | 4.18 |
| ATCTCTAGGTAATAGTTCAGTGAATCCCGAGGAT | 0.188 |
| CCATACAGGTGAAAGGTAACTCAGTCTGGTACGC | 0.988 |
| CGAACTAGGTCATTAACAGGACAGTGAATAGTAA | 1.77 |
| CGTCCAACGTCATAGGAGGTCAGTGAAGACAGAT | 2.06 |
| CCTAACAGGCCAATCTGGGTCACTCAAGGCTTGA | 1.04 |
| CCTCGGAGGACAACAGGAGGCCAGAGCTGCCAGA | -0.504 |
| CCTCGGAGGACAACAGCAGGTCAGAGCTGCCAGA | 0.333 |
| CCTACTGGGCCACGAAAGGTCATTGGTTCAGTGA | 4.55 |
| TCTAGTTCGTCAAAGGTCACACACTCGAAATGCG | 5.77 |
| GCTGCTAGGTCAACTGATGGTCAGTTAAAGCTCG | 1.85 |
| CCAACTAGGTCAAGGACAGTGAATCTCCGCACGC | 1.16 |
| ACTATTAGTTAAGACGAGGGCAACCGATAGGTTG | 0.464 |
| TCGAGTAGGTTACCAGTGGGGCATTCAGCTTTCT | 0.134 |
| ACAGCCAGGTGAGTGAAGGTAACTCAGCTGGACG | -0.635 |
| ATATGTAGGTTGGCTGGGGTCATTCAGACTAGGC | 5.67 |
| ATCGAAAGGTCGAAGGTGAGTATGCCCACCCGAA | 2.68 |
| GCTAGTTGGTCAGCAAAAGGTCACACACCGGTCG | 4.13 |
| ATATGTAGGTTATCGGGTCATTCAATTTGCGCAT | 3.87 |
| CCGACAGGGGCAAAGGTTACCATACTCAGTACGA | 2.6 |

| Sequence | PBM binding z-score |
| --- | --- |
| CGTCAAAGTTCGAGGTAACGTAACAGAAAGCAGC | 1.32 |
| CCTAGCAGGCCAATCTGGGTCACTCAAGGCTTGA | 0.724 |
| CCTAGCAGGCCAGGGTCACTCTAGCATTTCGCTT | 2.45 |
| CCAGACAGGTGAGCAGGTAACTCAGCCTCGATTA | -0.287 |
| TCGAGTAGCTTAGTCGGGGCATTCAGCCAACATA | -0.32 |
| ATCGATAGGTCGAAGGTGAGTATACCCACCCGAA | 0.776 |
| CCTTACTGGTCAAGGTTATAGCACGGGTGGTACG | 0.737 |
| CCTTACGGGTCACTCCAGGGTATAGCATCGGAGT | 3.25 |
| TCTTGTGGATCAAAGGTTAAGAAAGCCGAAGCCT | 1.54 |
| TCAGACAGGTGAAGGTAACTCCGGTACGCAGTCG | 0.726 |
| ACTAGCAGGCCAAGGGTCCCTCAAGATTAGTCCG | -0.454 |
| GCATATAGGTAATACAAGGTGATAGTCCGATTGT | -0.0322 |
| GCTTGTAGATCAAGGTTACGAAAGACTAAGCTAA | 0.359 |
| CGTCCAAGGTGAGCAGGTCAGTGAAAGCGACGTG | 0.0617 |
| CCAATTAGTTGACCATAAGGGCAACCGAAGCTCG | 0.678 |
| GCAGACATGTGAAACGCAGGTAACTCAGGGTGGC | -0.478 |
| ATCTCTAGGTAACCAAGTTCCGTGAATGCCGAAC | 0.306 |
| TCTAGAAGGCCAGAGGGTCACTCAAGAGGTACGG | 2.05 |
| CCTACTGGGCCAAGGTCATTGATCAGTCAAAGCA | 3.15 |
| CTCGTAAGGTCGGTTGAGGTGAGTATACGGATAA | 1.75 |
